Data published in PubChem BioAssay.
A number with no mark means an inactive call. For part of these data: Entries with a potency or affinity are not part of this list. The source made the active and inactive calls. Unless noted, no rule for the calls is given here.

Tests used:
[1] = antimalarial activity against Dd2 strain (AID 2302;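 active = growth inhibition above 50% at the single 2 µM test dose, taken to imply half-maximal potency below 2 µM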;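 also: 0% = DMSO untreated growth and 100% = chloroquine plus artemisinin killed control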); conditions: P. falciparum Dd2 in RBCs, LDH growth readout, 72 h; at 2 µM; hits give high values
[2] = HepG2 cytotoxicity, primary screen, cytotoxicity control for P. falciparum antimalarial project, cell-based, ATP luminescence (AID 2303;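 active = inhibition above 50%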;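 also: 0% = DMSO wells and 100% = digitonin-killed cells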); conditions: HepG2 viability, 24-48 h, at 10 µM, hits give high values
[3] = target: L-lactate dehydrogenase (Plasmodium falciparum (isolate CDC / Honduras)) (UniProt Q27743); assay: PfLDH activity inhibition – cell lysate, 3D7 strain, counter-screen for P. falciparum growth inhibition project (AID 2304);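 also: 0% = vehicle and 100% = reference inhibitor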; conditions: P. falciparum 3D7 crude extract, LDH APAD/NBT absorbance; at 2 µM; hits give high values
L-lactate dehydrogenase (Plasmodium falciparum (isolate CDC / Honduras)), sequence (Q27743 whole entry, looked up): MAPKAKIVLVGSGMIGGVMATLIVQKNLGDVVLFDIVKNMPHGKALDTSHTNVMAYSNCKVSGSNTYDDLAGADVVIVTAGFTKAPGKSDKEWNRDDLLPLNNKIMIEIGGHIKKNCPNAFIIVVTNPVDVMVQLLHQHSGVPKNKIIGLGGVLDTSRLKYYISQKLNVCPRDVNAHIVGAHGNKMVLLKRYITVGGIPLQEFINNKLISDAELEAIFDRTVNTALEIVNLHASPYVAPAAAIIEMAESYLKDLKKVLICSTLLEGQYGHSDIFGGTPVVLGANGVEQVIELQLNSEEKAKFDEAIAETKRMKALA

[4] = inhibition of 3D7 malaria parasite growth – strain 3D7 (AID 2306);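 also: 0% = DMSO wells and 100% = chloroquine plus artemisinin control wells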; conditions: P. falciparum 3D7 erythrocytic growth, LDH absorbance, 72 h; at 2 µM; hits give high values
[5] = target: Calcium-dependent protein kinase 1 (Plasmodium falciparum (isolate 3D7)) (UniProt P62344); assay: PfCDPK1 kinase inhibitors, biochemical, TCAMS library (AID 1159585; cut-off not given, nearly all actives have IC50 up to about 0.98 µM;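 also: inhibitors leave more ATP so luminescence rises with inhibition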); conditions: recombinant PfCDPK1, Kinase-Glo ATP depletion luminescence
Calcium-dependent protein kinase 1 (Plasmodium falciparum (isolate 3D7)), sequence (P62344 whole entry, looked up): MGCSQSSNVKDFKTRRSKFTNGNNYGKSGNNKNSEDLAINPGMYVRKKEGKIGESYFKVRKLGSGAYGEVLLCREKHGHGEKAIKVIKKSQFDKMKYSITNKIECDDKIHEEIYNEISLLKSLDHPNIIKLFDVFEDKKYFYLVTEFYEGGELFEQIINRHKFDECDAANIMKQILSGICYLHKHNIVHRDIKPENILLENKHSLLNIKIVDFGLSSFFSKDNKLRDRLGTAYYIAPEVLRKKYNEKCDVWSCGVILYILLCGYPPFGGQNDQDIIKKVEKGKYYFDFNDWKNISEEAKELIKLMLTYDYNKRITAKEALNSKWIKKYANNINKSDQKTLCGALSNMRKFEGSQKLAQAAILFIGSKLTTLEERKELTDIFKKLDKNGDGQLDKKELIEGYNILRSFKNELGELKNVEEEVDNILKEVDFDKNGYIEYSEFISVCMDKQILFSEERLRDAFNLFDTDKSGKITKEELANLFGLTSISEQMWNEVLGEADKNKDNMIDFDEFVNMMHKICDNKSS

[6] = target: Plasmodium falciparum protein kinase 6 (PK6, PF3D7_1337100) (UniProt Q8IDW1); assay: PfPK6 kinase inhibitors, biochemical, TCAMS library (AID 1159586); conditions: recombinant PfPK6, Kinase-Glo ATP depletion luminescence
Plasmodium falciparum protein kinase 6 (PK6, PF3D7_1337100), sequence (Q8IDW1 1-305): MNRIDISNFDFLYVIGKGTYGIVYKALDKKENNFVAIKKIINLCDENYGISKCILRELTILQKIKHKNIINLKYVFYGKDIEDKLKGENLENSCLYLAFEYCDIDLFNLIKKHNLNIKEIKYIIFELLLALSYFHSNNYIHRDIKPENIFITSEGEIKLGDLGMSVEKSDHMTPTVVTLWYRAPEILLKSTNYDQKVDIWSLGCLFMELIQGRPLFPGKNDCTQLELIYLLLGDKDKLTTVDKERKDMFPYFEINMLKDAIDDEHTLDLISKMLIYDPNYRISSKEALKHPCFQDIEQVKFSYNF

[7] = target: Protein kinase 7 (PK7), Plasmodium falciparum 3D7 (PF3D7_0213400) (UniProt Q7YTF7); assay: inhibition of Plasmodium PK7 catalytic activity – biochemical, TCAMS antimalarial set, Kinase-Glo luminescence (AID 1159587); conditions: recombinant PfPK7, Kinase-Glo ATP depletion luminescence
Protein kinase 7 (PK7), Plasmodium falciparum 3D7 (PF3D7_0213400), sequence (Q7YTF7 1-343): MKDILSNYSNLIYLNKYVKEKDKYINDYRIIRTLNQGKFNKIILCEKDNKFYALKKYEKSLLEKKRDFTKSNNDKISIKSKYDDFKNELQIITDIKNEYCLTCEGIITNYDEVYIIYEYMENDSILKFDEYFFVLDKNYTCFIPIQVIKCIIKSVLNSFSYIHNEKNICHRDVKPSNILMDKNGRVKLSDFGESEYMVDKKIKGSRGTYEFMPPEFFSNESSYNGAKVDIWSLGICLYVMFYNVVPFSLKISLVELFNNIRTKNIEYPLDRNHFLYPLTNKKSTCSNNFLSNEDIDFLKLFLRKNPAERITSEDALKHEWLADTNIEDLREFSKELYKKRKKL

[8] = target: Calcium-dependent protein kinase 4 (Plasmodium falciparum (isolate 3D7)) (UniProt Q8IBS5); assay: PfCDPK4 kinase inhibitors, biochemical, TCAMS library (AID 1159588; cut-off not given, nearly all actives have IC50 up to about 0.91 µM); conditions: recombinant PfCDPK4, Kinase-Glo ATP depletion luminescence
Calcium-dependent protein kinase 4 (Plasmodium falciparum (isolate 3D7)), sequence (Q8IBS5 whole entry, looked up): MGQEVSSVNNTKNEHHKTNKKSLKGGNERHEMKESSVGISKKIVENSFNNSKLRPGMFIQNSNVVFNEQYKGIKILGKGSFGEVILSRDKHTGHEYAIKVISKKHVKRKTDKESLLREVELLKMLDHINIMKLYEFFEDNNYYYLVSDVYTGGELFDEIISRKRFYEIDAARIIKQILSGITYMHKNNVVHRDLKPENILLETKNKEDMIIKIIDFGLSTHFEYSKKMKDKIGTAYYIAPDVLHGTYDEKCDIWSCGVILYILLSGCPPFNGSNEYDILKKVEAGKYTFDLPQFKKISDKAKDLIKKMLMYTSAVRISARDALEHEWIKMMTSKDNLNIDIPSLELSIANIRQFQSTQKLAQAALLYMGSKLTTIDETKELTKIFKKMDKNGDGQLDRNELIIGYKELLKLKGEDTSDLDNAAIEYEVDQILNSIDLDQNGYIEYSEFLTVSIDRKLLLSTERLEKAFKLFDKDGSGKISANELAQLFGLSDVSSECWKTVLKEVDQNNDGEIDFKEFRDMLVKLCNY

Structure (SMILES) | growth inhibition [1] | inhibition [2] | inhibition [3] | growth inhibition [4] | outcome [5] | outcome [6] | outcome [7] | outcome [8]
COc1ccc(CN2CCCN(Cc3cccc(NC(=O)c4ccc5ccccc5c4)c3)CC2)cc1 | 11% | 27% | -5% | 93% (active) | inactive | inactive | inactive | inactive
CC(C)c1ccc(NC(=O)c2ccc(CN3CCCN(CC4CCCCC4)CC3)cc2)cc1 | 34% | 50% (active) | 6% | 90% (active) | inactive | inactive | inactive | inactive
COc1ccc2nc(N)nc(C)c2c1 | 1% | 5% | 5% | 90% (active) | inactive | inactive | inactive | inactive
O=C(Nc1ccc(CN2CCOCC2)cc1)c1ccc(-c2cc(Cl)ccc2Cl)o1 | 13% | 5% | -1% | 101% (active) | inactive | inactive | inactive | inactive
O=C(Nc1ccc(-c2nc3ccccc3[nH]2)cc1)C1CCN(Cc2ccccc2)CC1 | 82% (active) | 12% | 4% | 100% (active) | inactive | inactive | inactive | inactive
Cc1noc(C)c1-c1cccc(CNCc2ccc(-c3cccc(-c4nc5ccc(C(F)(F)F)cc5[nH]4)c3)cc2)c1 | 97% (active) | 37% | 3% | 101% (active) | inactive | inactive | inactive | inactive
CN(C)CCCOC(=O)c1cc2cc(-c3ccccc3)ccc2n1S(=O)(=O)Cc1ccccc1 | 70% (active) | 13% | -5% | 101% (active) | inactive | inactive | inactive | inactive
N#Cc1ccc(N[C@@H](CC2CCCCC2)C(=O)NCc2cc(Cl)cc(Cl)c2)c2ccccc12 | 88% (active) | 34% | 0% | 94% (active) | inactive | inactive | inactive | inactive
Oc1ccc(-c2ccccc2)cc1CNC1CCCCC1 | 100% (active) | 24% | -3% | 95% (active) | inactive | inactive | inactive | inactive
CN(C)CCCn1cncc1-c1ccc2ncnc(Nc3ccc(OCc4ccccc4)cc3)c2c1 | 101% (active) | 37% | 2% | 101% (active) | inactive | inactive | inactive | inactive
COc1ccc(C(=O)Nc2ccc(-c3ccc([N+](=O)[O-])cc3)cc2)cc1CCCN(C)C | 9% | 20% | 1% | 98% (active) | inactive | inactive | inactive | inactive
Cc1cc(N(C)C)nc(Nc2ccc(NC(=O)c3ccccc3Cl)cc2)n1 | 31% | 3% | -2% | 88% (active) | inactive | inactive | inactive | inactive
O=C(NCCc1ccccc1)N(Cc1ccccc1-c1cccc(CNC2CCCC2)c1)C1CCN(Cc2ccccc2)CC1 | 87% (active) | 31% | 5% | 95% (active) | inactive | inactive | inactive | inactive
Oc1ccc(-c2cncc(NCc3ccc(F)c(F)c3)c2)cc1 | 80% (active) | -14% | -3% | 95% (active) | inactive | inactive | inactive | inactive
Cc1ccc(CN2CCCN(Cc3cccc(NC(=O)c4ccc(-c5ccccc5)cc4)c3)CC2)cc1C | 19% | 43% | -4% | 84% (active) | inactive | inactive | inactive | inactive
O=C(Nc1ccc(Cn2ncc(N3CCCNCC3)c(Cl)c2=O)cc1)Nc1cc(C(F)(F)F)cc(C(F)(F)F)c1 | 29% | 25% | 3% | 100% (active) | inactive | inactive | inactive | inactive
CCCN(CCC)CCCNc1ccc(C(=O)Nc2ccc(C(C)C)cc2)cc1[N+](=O)[O-] | 38% | 17% | -8% | 98% (active) | inactive | inactive | inactive | inactive
O=c1cc(NCCCNCc2[nH]c3cc(Cl)ccc3c2Cl)[nH]c2ccccc12 | 1% | 5% | -2% | 91% (active) | inactive | inactive | inactive | inactive
CC(C)CNC(=O)CN1C(=O)C(c2ccccc2)(c2ccccc2)N=C1N | 46% | 15% | -1% | 94% (active) | inactive | inactive | inactive | inactive
FC(F)(F)c1ccc2nc(-c3ccc(-c4cccc(CNCc5ccccc5)c4)s3)[nH]c2c1 | 83% (active) | 15% | -5% | 102% (active) | inactive | inactive | inactive | inactive

Structure (SMILES) | growth inhibition [1] | inhibition [2] | inhibition [3] | growth inhibition [4] | outcome [5] | outcome [6] | outcome [7] | outcome [8]
O=C(/C=C/c1ccc(C(F)(F)F)cc1)N1CCc2cc3nccc(N4CCN5CCC[C@H]5C4)c3cc21 | 21% | -7% | -1% | 86% (active) | inactive | inactive | inactive | inactive
CCCCNc1ccc(C(=O)NC2CCN(C[C@H](O)c3ccnc4ccc(OC)cc34)CC2)cc1 | 64% (active) | 12% | -8% | 90% (active) | inactive | inactive | inactive | inactive
Cc1onc(-c2c(Cl)cccc2Cl)c1C(=O)NC1=NC(C)(C)ON1c1ccccc1 | 36% | 6% | 1% | 97% (active) | inactive | inactive | inactive | inactive
Cc1nc2nc(N)nc(N)c2c(C)c1Cc1ccc(O)cc1 | 0% | 64% (active) | 1% | 94% (active) | inactive | inactive | inactive | inactive
COc1ccc2nccc([C@@H](O)CN3CCC(NCc4ccc5nsnc5c4)CC3)c2c1 | 64% (active) | 12% | 3% | 95% (active) | inactive | inactive | inactive | inactive
CC(C)c1ccc(O)cc1Nc1ccnc2ccc(C(F)(F)F)cc12 | 90% (active) | 6% | -6% | 97% (active) | inactive | inactive | inactive | inactive
O=C(Nc1ccc(N2CCC(Nc3ccccn3)CC2)cc1)c1cnc(Cl)c(Cl)c1 | 1% | 46% | 0% | 83% (active) | inactive | inactive | inactive | inactive
COc1cc2nc(N3CCC(CCCC4CCNCC4)CC3)nc(NCc3ccccn3)c2cc1OC | 6% | 2% | 3% | 101% (active) | inactive | inactive | inactive | inactive
CS(=O)(=O)NCCCNCc1ccc(-c2ccc(-c3nc4ccc(F)cc4[nH]3)cc2)cc1 | 97% (active) | 17% | -1% | 100% (active) | inactive | inactive | inactive | inactive
Cc1cc(N[C@@H](CC(C)C)C(=O)NCc2cccc(F)c2)nc(Nc2ccccc2)n1 | 76% (active) | -5% | 2% | 100% (active) | inactive | inactive | inactive | inactive
N#Cc1cccc(CN2CCCN(Cc3cccc(C(=O)Nc4ccc(Cl)cc4)c3)CC2)c1 | 9% | 46% | 1% | 82% (active) | inactive | inactive | inactive | inactive
C[C@H](NC(=O)c1c(CN2CCC(NC(=O)CC(C)(C)C)CC2)c(-c2cccs2)nc2ccccc12)C1CCCCC1 | 70% (active) | -3% | -3% | 91% (active) | inactive | inactive | inactive | inactive
Cc1cc(-c2cccc(CNC3CCN(C)CC3)c2)ccc1S(=O)(=O)NCCc1ccccn1 | 72% (active) | 22% | 2% | 97% (active) | inactive | inactive | inactive | inactive
CC1(C)N=C(N)N=C(N)N1OCOc1ccc(Cl)cc1 | 96% (active) | 68% (active) | 6% | 94% (active) | inactive | inactive | inactive | inactive
COc1ccc(CN2CCC(CNCCc3c(Cl)cccc3Cl)CC2)cc1 | 69% (active) | 45% | -11% | 98% (active) | inactive | inactive | inactive | inactive
Cc1cc(N(C)C)nc(Nc2ccc(NC(=O)c3c(F)cccc3Cl)cc2)n1 | 36% | 15% | 4% | 90% (active) | inactive | inactive | inactive | inactive
Cc1cc(NN=Cc2cccc([N+](=O)[O-])c2)c2ccc(C(F)(F)F)cc2n1 | 51% (active) | 2% | 1% | 101% (active) | inactive | inactive | inactive | inactive
Cc1c(Cl)cccc1S(=O)(=O)N1CCCCC(c2ccc(C(F)(F)F)cc2)=N1 | 91% (active) | 15% | 5% | 86% (active) | inactive | inactive | inactive | inactive
CCc1c(CCNCCCCCCNCCc2ccc(OC)cc2)ccc(OC)c1OC | -1% | 16% | 8% | 98% (active) | inactive | inactive | inactive | inactive
